Screens (PubChem BioAssay)
Dyrk1A ADPGlo = rat Dyrk1A kinase inhibitors, primary screen, biochemical, single point, plate reader | ADP-Glo luminescence, NFATc1 peptide | Dual specificity tyrosine-phosphorylation-regulated kinase 1A (Rattus norvegicus), Q63470 | inhibition, % at 12.5 µM | 310,000 tested, 0.43% active | AID 504441, 2011;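 further: plate controls were vehicle with enzyme for no effect and no enzyme for full effect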
NSD2 HMT inh = NSD2 histone methyltransferase inhibitors, primary screen, biochemical, AlphaScreen, single concentration, set 2 | Histone-lysine N-methyltransferase NSD2 (Homo sapiens), O96028 | NSD2 peptide methylation, 120 min | inhibition, % at 12.5 µM | 310,000 tested, 0.54% active | AID 743445, 2014
Wnt bcat act = Wnt/beta-catenin pathway activators, primary screen, cell-based, plate reader, single point; Wnt/beta-catenin reporter cell assay, activator; activation, % at 9.35 µM; 300,000 tested, 1.2% active; in the data active means activation above about 30%, passing the limit was not always enough;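 further: 0% = neutral control wells and 100% = positive control wells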
GSIS activator = GLuc luminescence reporter in INS-1E cells, primary screen for activators of glucose-dependent secretion of insulin. 370,000 tested, 0.61% active. activation, % at 16.6 µM. INS-1E GLuc reporter insulin secretion, 2-3 h. AID 743287, 2014;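 active means lowest replicate activation of at least 40%, so every replicate reaches that level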;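 further: 0% = median of neutral control wells and 100% = median of IBMX positive control wells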
MITF TRPM1 HTS = activators of MITF-driven TRPM1 promoter reporter, primary screen, cell-based, SK-MEL-5, luciferase, single point. SK-MEL-5 TRPM1-promoter luciferase, 24 h; % of positive control, neutral wells = 0. activation, % at 12.5 µM. 300,000 tested, 0.75% active. AID 588334, 2011;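 active means mean activation of at least 80% with every replicate also reaching 80%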;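 further: 0% = neutral control wells and 100% = parthenolide positive control wells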
miR122 inh = miR-122 Renilla sensor signal increase in Huh7, primary screen, miR-122 inhibitor project, cell-based, single point, plate reader; Huh7 miR-122 Renilla luciferase sensor, 48 h; neutral wells = 0, positive control = 100; 340,000 tested, 0.3% active; activation (reporter increase), % at 12.5 µM; AID 602342, 2012;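 active means mean replicate activation score at least 90 and every replicate individually at or above 90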;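 further: higher luciferase means less miR-122 activity so hits act as miR-122 inhibitors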
The depositor's hits bear a star; ! = not active in a repeat; [ ] = another dose, or the depositor's remark. In the library only some 2.4% were active in any assay of this set; here they are far more common. Unless noted, no stated cut-off is given here; in the data, active means inhibition above about 50%; inactive means the rest.

For OCCC1CN(Cc2nc(-c3ccccc3)cs2)CCN1Cc1ccc(F)cc1 (stereo not drawn) the results were Dyrk1A ADPGlo 3.1, NSD2 HMT inh 2.6, Wnt bcat act -3.3 and MITF TRPM1 HTS -7.9.
CC(=O)c1c(C)nc(Nc2nc3ccccc3s2)nc1C was read as NSD2 HMT inh 13.7, Wnt bcat act 38.1*, GSIS activator -6.2 and miR122 inh 3.9.
`CN(C)CCCNC(=O)C[C@H]1CC[C@@H]2[C@H](COc3ccc(NC(=O)NC4CCCC4)cc3C(=O)N2C)O1` gave GSIS activator 2.0 and miR122 inh 8.3[16.7 µM].
O=C(O)C[C@H]1C[C@H]2c3cc(NC(=O)Nc4ccccc4)ccc3O[C@H]2[C@@H](CO)O1 was read as GSIS activator 5.1 and miR122 inh 0.5[16.7 µM].
`COc1ccc(C(=O)Nc2ccccn2)cc1` gave Dyrk1A ADPGlo 1.3, MITF TRPM1 HTS -0.7 and miR122 inh -1.2.
Screening O=c1c(-c2ccc3c(c2)OCCO3)coc2cc(OC3OC(CO)C(O)C(O)C3O)ccc12 (stereo not drawn) returned Dyrk1A ADPGlo -4.5, NSD2 HMT inh -6.3, Wnt bcat act 41.5*, GSIS activator 6.8 and MITF TRPM1 HTS 93.8*.
For Fc1cccc(CN2C[C@@H]3N[C@H](C2)C3c2ccc(/C=C/c3ccccc3)cc2)c1 (stereo partly drawn) the results were GSIS activator 471.3*!.
Screening CCOC(=O)c1cnn(-c2ccccn2)c1N returned Dyrk1A ADPGlo 4.8, NSD2 HMT inh 3.6, GSIS activator 26.4, MITF TRPM1 HTS 102.3* and miR122 inh -1.9.
Screening COc1cc(C)c(Cl)cc1S(=O)(=O)NCc1ccco1 returned Dyrk1A ADPGlo -4.2, NSD2 HMT inh 0.8, Wnt bcat act -2.2, MITF TRPM1 HTS 1.3 and miR122 inh 105.2*.
Screening Cc1ccc(-c2nc3ccc(C)cn3c2Cc2cccc(Cl)c2)cc1 returned Wnt bcat act 14.9 and GSIS activator -4.3.
`OCCN=c1cc(-c2ccccc2)oc2ccc(Cl)cc12` gave Dyrk1A ADPGlo 7.1, NSD2 HMT inh 4.4, Wnt bcat act 18.5, MITF TRPM1 HTS 65.1 and miR122 inh 4.2.
For Cc1ccc(S(=O)(=O)N[C@H]2CC[C@@H](CCn3cc(C(C)C)nn3)O[C@@H]2CO)cc1 the results were GSIS activator -1.1.
For COC(=O)c1sc(NC(=O)COc2ccc(OC)cc2)nc1C the results were Dyrk1A ADPGlo -4.0, NSD2 HMT inh -1.9, MITF TRPM1 HTS 1.3 and miR122 inh -7.4.
For COc1cc(/C=C2\SC(=O)N(CCN)C2=O)ccc1OS(=O)(=O)c1cc(C)ccc1C the results were NSD2 HMT inh 7.3, Wnt bcat act 39.0*, GSIS activator -6.0 and MITF TRPM1 HTS 0.5.
Cn1nnnc1SCC(=O)NCc1cccc(C(=O)O)c1 was read as Dyrk1A ADPGlo -3.9, NSD2 HMT inh 0.2, MITF TRPM1 HTS 7.6 and miR122 inh -2.7.
COc1ccccc1C1=NC(c2ccc(C)cc2)N=C1C (stereo not drawn) was read as Dyrk1A ADPGlo 2.4, NSD2 HMT inh -5.5, Wnt bcat act 52.0*, GSIS activator -4.2 and MITF TRPM1 HTS 45.9.
For O=C(O)c1cccc(CN2C(=O)SC(Nc3cccc4ccccc34)C2=O)c1 (stereo not drawn) the results were Dyrk1A ADPGlo 7.6, NSD2 HMT inh 24.1, Wnt bcat act 40.2*, GSIS activator -16.2, MITF TRPM1 HTS -8.8 and miR122 inh -8.6.
Screening CCOc1ccc(-c2nnc(-c3ccccc3)n2-c2ccccc2)cc1 returned Dyrk1A ADPGlo 2.1, NSD2 HMT inh 1.0, Wnt bcat act 59.4* and miR122 inh 4.4.
CCNCc1ccccc1OCc1ccccc1 was read as Dyrk1A ADPGlo -2.2, NSD2 HMT inh 46.3, Wnt bcat act 0.3, GSIS activator 6.3 and MITF TRPM1 HTS 4.7.
`Cc1ccnc(NC(=O)CNC(=O)COc2ccccc2)c1` gave Dyrk1A ADPGlo 2.3, NSD2 HMT inh -1.5, Wnt bcat act 38.5*, GSIS activator 28.0, MITF TRPM1 HTS 89.6* and miR122 inh -5.6.
For CCOc1ncccc1C(=O)Nc1ncc(C)s1 the results were Dyrk1A ADPGlo -2.6, NSD2 HMT inh -4.1, Wnt bcat act 0.9, GSIS activator 110.1* and MITF TRPM1 HTS 1.8.
`Cc1cccc(-c2noc(-c3csc([C@@H]4C[C@H](O)[C@@H](CO)O4)n3)n2)c1` gave NSD2 HMT inh -5.9, Wnt bcat act 46.2*, GSIS activator -1.9 and miR122 inh 5.6.
Cc1cc(C(=O)Nc2cccc3c2O[C@H](CN(C)Cc2ccc(C(F)(F)F)cc2)[C@@H](C)CN([C@@H](C)CO)C3=O)n(C)n1 was read as GSIS activator -11.8 and miR122 inh 82.5[16.7 µM].
Screening Cc1ccnc2ccc(-c3nc4ccccc4o3)cc12 returned Dyrk1A ADPGlo 2.1, NSD2 HMT inh 2.3, Wnt bcat act 67.2*, MITF TRPM1 HTS 8.0 and miR122 inh 1.3.
`Cc1cccc(NC(=S)NNC(=O)c2csc(C(C)C)c2)c1` gave Dyrk1A ADPGlo -1.2, NSD2 HMT inh 5.0, Wnt bcat act 50.3* and miR122 inh -4.5.
CCOc1cc(S(=O)(=O)NC2CCCC2)ccc1Cl was read as Dyrk1A ADPGlo -0.9, NSD2 HMT inh -3.1, MITF TRPM1 HTS -4.1 and miR122 inh 26.4.
`CC(C)c1cc(C(=O)NCCc2ccccc2)no1` gave Dyrk1A ADPGlo -3.2, NSD2 HMT inh -3.4, Wnt bcat act 39.2*, GSIS activator 0.7, MITF TRPM1 HTS 65.4 and miR122 inh 2.9.
`COc1ccc2sc(NCc3ccccc3)nc2c1` gave Dyrk1A ADPGlo -5.5, NSD2 HMT inh -2.2, Wnt bcat act 33.0*, GSIS activator -4.2, MITF TRPM1 HTS 111.0* and miR122 inh 9.5.
For N#Cc1ccccc1OCC(=O)NC(=O)NCc1ccco1 the results were Dyrk1A ADPGlo 0.6, NSD2 HMT inh 1.4, Wnt bcat act 18.7, GSIS activator -6.0 and MITF TRPM1 HTS 116.1*.
CCCNC(=O)N(C)C[C@H]1Oc2ncc(-c3ccc(OC)cc3)cc2C(=O)N([C@@H](C)CO)C[C@H]1C was read as GSIS activator 8.0 and miR122 inh 0.3[16.7 µM].
